Sampled rows, rich in hits. Any-hit rate of the full collection: about 2%.
CHRM4 agonist: agonists of human muscarinic M4 receptor (CHRM4). CHO-K1 hM4/Gqi5, Fluo-8 calcium fluorescence; vehicle 0%, full acetylcholine response 100%. activation, % at 3 µM. actives 0.14% (n = 360,000). AID 624127;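 active means activation above the run mean over all test wells plus 3 SD, cut at about 32% in these data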;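 further: peak over basal fluorescence ratio per well then scaled between controls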
Target sequence (P08173 whole entry, looked up): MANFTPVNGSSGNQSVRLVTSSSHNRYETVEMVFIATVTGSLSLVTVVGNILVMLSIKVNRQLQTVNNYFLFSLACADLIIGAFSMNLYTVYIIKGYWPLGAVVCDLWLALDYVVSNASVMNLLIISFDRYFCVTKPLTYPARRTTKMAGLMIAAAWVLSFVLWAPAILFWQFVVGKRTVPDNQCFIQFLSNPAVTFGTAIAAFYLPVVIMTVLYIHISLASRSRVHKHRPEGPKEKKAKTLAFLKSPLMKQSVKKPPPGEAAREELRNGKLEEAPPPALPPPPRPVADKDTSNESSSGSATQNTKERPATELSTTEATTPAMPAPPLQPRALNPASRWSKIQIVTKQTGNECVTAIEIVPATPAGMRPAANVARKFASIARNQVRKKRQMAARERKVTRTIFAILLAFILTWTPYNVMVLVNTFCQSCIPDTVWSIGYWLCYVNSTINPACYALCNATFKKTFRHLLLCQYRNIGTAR
CHO-K1 Ca antag: nonselective inhibitor or artifact in parental CHO-K1 cells; ATP-induced calcium, Fluo-8 fluorescence; inhibition, % at 3 µM; AID 602250; actives 0.6% (n = 360,000);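 active means inhibition above a per-plate cutoff, the plate's mean sample inhibition plus 3 SD, cut at about 24% in these data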
CHO-K1 Ca PAM: nonselective activator or artifact in parental CHO-K1 calcium assay; ATP EC20, Fluo-8 calcium fluorescence; 0% at ATP EC20, 100% at ATP max; activation, % at 3 µM; AID 602247; actives 0.02% (n = 360,000);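 active means activation above the run cutoff, the mean activation of all test compounds plus 3 SD, cut at about 40% in these data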;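 further: peak over basal fluorescence ratio in a 140 s read after ATP addition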
M4 PAM: positive allosteric modulators of human muscarinic M4 receptor; CHO-K1 hM4/Gqi5, Fluo-8 calcium fluorescence, ACh EC20; 0% = ACh EC20, 100% = maximal ACh; activation, % at 3 µM; actives 0.4% (n = 360,000); AID 624126;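 active means activation above its plate's cutoff, the mean activation of sample wells plus 3 SD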
M1 ag parental: nonselective activator or artifact in parental CHO-K1 cells; activation, % at 3 µM; actives 0.48% (n = 360,000); Fluo-8 calcium fluorescence; scaled to maximal ATP response, vehicle zero; AID 602248; in the data active means activation above about 15%;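 further: untransfected CHO-K1 host cells lacking M1 receptor as counterscreen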
CHRM4 antagonist: blocks acetylcholine activation of human M4 receptor. P08173. CHO-hM4 cells, ACh EC80, Fluo-8 calcium fluorescence. inhibition, % at 3 µM. actives 0.73% (n = 360,000);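 active means inhibition above its plate's cutoff, the mean inhibition of sample wells plus 3 SD, cut at about 27% in these data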
A number is an active result; . = inactive.

SMILES	CHRM4 agonist	CHO-K1 Ca antag	CHO-K1 Ca PAM	M4 PAM	M1 ag parental	CHRM4 antagonist
[O-]c1ccccc1-[n+]1c(-c2ccccc2)cc(-c2ccccc2)cc1-c1ccccc1	.	.	.	.	.	.
COc1cccc(-n2c(-c3ccoc3)nc3ccccc3c2=O)c1	.	.	.	.	.	.
CC1CCCCN1CC(O)c1c[nH]c2ccccc12 (stereo not drawn)	.	.	.	.	.	.
CNc1ccc2oc(C[C@H]3O[C@@]4(CC[C@H]3C)O[C@H]([C@H](C)C(=O)c3ccc[nH]3)[C@H](C)C[C@H]4C)nc2c1C(=O)O	.	49	.	.	33	.
Cc1cccc(N2C(=O)NC(=O)/C(=C\C=C\c3ccco3)C2=O)c1	.	.	.	.	.	.
Clc1ccc(OCC#CCN2CCCCCC2)cc1	.	.	.	.	.	33
OC(CN1CCCCC1)c1c[nH]c2ccccc12 (stereo not drawn)	.	.	.	.	.	86
C(=NC12CN3CN(CN(C3)C1)C2)c1cccnc1	.	.	.	19	.	.
COC(=O)C1=C(c2ccc(-c3ccccc3)c(F)c2)C[C@@H]2CC[C@H]1N2C(=O)N1CCC(O)CC1	.	.	.	.	.	.
CCn1ccnc1CN1CCCC(C(=O)c2cccc(C(F)(F)F)c2)C1 (stereo not drawn)	.	.	.	.	.	47
Oc1ccccc1-[n+]1c(-c2ccccc2)cc(-c2ccccc2)cc1-c1ccccc1	.	.	.	.	.	28
CC1(C)CCCN1CCC(C(N)=O)(c1ccccc1)c1ccccc1	.	.	.	.	.	98
Cc1ccc[n+](CC(O)Cn2c3ccccc3c3ccccc32)c1 (stereo not drawn)	.	.	.	.	.	.
O=C(c1cccc(C(F)(F)F)c1)C1CCCN(Cc2ncc[nH]2)C1 (stereo not drawn)	.	.	.	.	.	.
CCOC(=O)[C@]12Cc3ccc(C)cc3[C@H]1N(C1CCCCC1)C(=O)c1cc(OC)ccc12	.	.	.	.	.	.
COc1ccc(OCC#CCN2CCC(C)CC2)cc1	.	.	.	.	.	.
CNc1cc(Cl)c2nonc2c1[N+](=O)[O-]	.	38	.	.	.	34
CCOC(=O)[C@]12Cc3cc(Cl)ccc3[C@H]1N(C1CCCCC1)C(=O)c1cc(OC)ccc12	.	33	.	.	.	77
CC(C)OCCCNC(=O)c1c(N)n(Cc2cccs2)c2nc3ccccc3nc12	.	25	.	.	.	.
N#Cc1c(/N=C/c2c(O)n(Cc3ccco3)c(=O)[nH]c2=O)sc2c1CCCC2	.	.	.	.	.	.
CC(C)N(CCC(C(N)=O)(c1ccccc1)c1ccccn1)C(C)C (stereo not drawn)	.	.	.	.	.	.
Cc1ccccc1-[n+]1c(-c2ccccc2)cc(-c2ccccc2)cc1-c1ccccc1	.	.	.	.	.	78

Screening data: PubChem BioAssay, The Scripps Research Institute Molecular Screening Center
